Assay outcomes: PubChem, National Center for Advancing Translational Sciences (NCATS)
HT1080 IDH1KD tx: qHTS for induction of synthetic lethality in tumor cells producing 2HG: qHTS for the HT-1080-IDH1KD cell line. AID 686971, 2013. HT-1080 IDH1 knockdown viability, ATP luminescence, 48 h. Potency, µM (titrated, usually from 46.1 µM), for inactives: at the top dose activity, negative = toxicity, most hits filed as cytotoxic. 2% of 360,000 active;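 also: 0% = DMSO wells and -100% = cell-free medium wells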
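% activity derives from luminescence (CellTiter-Glo), normalised to DMSO and no-cell wells. HT-1080-IDH1KD cells, 750/well, had 48 h compound exposure at 37 °C.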
HT1080NT lethal: qHTS for induction of synthetic lethality in tumor cells producing 2HG: qHTS for the HT-1080-NT fibrosarcoma cell line. HT-1080-NT fibrosarcoma viability, CellTiter-Glo ATP luminescence, 48 h. Potency, µM (titrated, usually from 46.1 µM), for inactives: top-dose activity, negative = less viability, actives largely listed as cytotoxic. 1.6% of 360,000 active. AID 686970, 2013;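 also: NT is the 2HG producing partner of a matched IDH1 knockdown line; 0% = DMSO-treated cells and -100% = media-only wells without cells; nearly all actives have a fitted effect of over 55% in size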
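750 cells/well, RPMI + 5% FBS; 2 h settle, compound pin-transfer, 48 h at 37 degrees C. CellTiter-Glo 10 min RT, luminescence. Normalized to DMSO and media-only wells.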
ATXN viability: Viability Counterscreen for Primary qHTS for Inhibitors of ATXN expression | S2 cells (HEK-293 line with an ATXN2-luciferase reporter) viability, CellTiter-Fluor protease fluorescence, 24 h | Potency, µM (top dose mostly 56.7 µM), hits mostly cytotoxic | 0.49% of 400,000 active; also: nearly all actives have a fitted effect of over 40% in size
KB-3-1 cytotox: qHTS assay for MDR1-selective chemotherapeutics: Primary screen using the parental adenocarcinoma cell KB-3-1; Potency, µM (highest dose often 46.1 µM), hits mostly cytotoxic; 1.4% of 400,000 active; KB-3-1 viability, CellTiter-Glo ATP luminescence, 72 h; also: % is scaled to controls: 0 for no effect and ±100 for the full control effect; nearly all actives have a fitted effect of over 60% in size
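Using CellTiter-Glo luminescence, growth of non-resistant KB-3-1 adenocarcinoma cells is assessed 72 h after pin-tool compound addition at 37 °C. Normalized responses across the concentration series yield fitted curves.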
ATXN2 expr inh: Primary qHTS for Inhibitors of ATXN expression; AID 1745845, 2022; 0.72% of 360,000 active; HEK-293 ATXN2-luciferase reporter, luminescence, 24 h; Potency, µM (series often up to 57 µM), inactives show at the top dose activity change, negative = inhibition, hits mostly inhibitors; also: % is scaled to controls: 0 for no effect and ±100 for the full control effect; nearly all actives have a fitted effect of over 55% in size
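ATXN2-luciferase reporter cells (luciferase flanked by upstream and downstream ATXN2 gene portions) were treated 24 h at 37 °C with compounds at up to 57 uM. SteadyGlo luminescence gave expression; GF-AFC fluorescence gave viability.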
KB-V1 cytotox: qHTS assay for MDR1-selective chemotherapeutics: Primary screen using the drug-selected MDR subline cells KB-V1 | KB-V1 MDR cells viability, CellTiter-Glo, 72 h | 3.4% of 400,000 active | AID 1347076, 2019 | Potency, µM (doses to about 46.1 µM), hits mostly cytotoxic; also: % is scaled to controls: 0 for no effect and ±100 for the full control effect; nearly all actives have a fitted effect of over 60% in size
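KB-V1 cells (P-gp-expressing MDR subline of KB-3-1) in phenol-red-free DMEM with 10% FBS were exposed to library compounds over a concentration series for 72 h at 37 degrees C. Viability read by CellTiter-Glo luminescence; concentration-effect curves fitted after normalization.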
The depositor's hits bear a star; i = inactive; ? = inconclusive; nt = not tested or not shown; [ ] = another dose, or the depositor's remark. Shown are actives, neighbours in structure and some others; about 6.2% of the full set was active somewhere. Calls follow the shape of the dose curve; as a rule, active = well fitted curve in the direction sought with a large enough effect; inconclusive = small, poorly fitted or top-dose-only effect, or another doubt; inactive = no such curve, though single readings can be large; an effect the other way counts as inactive or inconclusive. Potency is read from the fitted curve at half-maximal effect.

SMILES | HT1080 IDH1KD tx | HT1080NT lethal | ATXN viability | KB-3-1 cytotox | ATXN2 expr inh | KB-V1 cytotox
COC(=O)c1sccc1NC(=O)c1csc(C)c1 | ? | -22% | i | i | 1% | 16µM*
O=C1NCCN1CCNc1nc(NCC2CC2)nc2cc(-c3ccccc3)sc12 | ? | ? | ? | i | -11% | i
Cc1ccc(NC(=O)Cn2c(=O)ccc3cc(S(=O)(=O)N4CCC(C)CC4)ccc32)cc1Cl | nt | nt | i | i | -4% | i
COC(=O)N/N=C/c1cn(Cc2ccc(F)cc2)c2ccccc12 | -14% | -5% | i | i | -21% | i
COc1ccc(C(=O)N2CCCc3ccccc32)cc1Br | 7% | 3% | 0.22µM* | i | -5% | ?
CN(c1ccccc1)S(=O)(=O)c1cccc(C(=O)NC2CCCC2)c1 | 0% | -4% | ? | nt | -6% | nt
Cc1ccc2nc(-c3ccc(C#N)cc3)c(Cc3cccc(Cl)c3)n2c1 | 26µM* | ? | i | i | -11% | i
Cc1ccc(C)c(Cn2c(=O)n(Cc3ccccc3)c(=O)c3c(C)c(C)sc32)c1 | nt | nt | ? | i | -1% | i
Cc1ccc(-c2nc3ccccc3s2)cc1S(=O)(=O)N1CCCC1 | 10µM* | -41% | i | i | 11% | i
Cc1ccccc1C1(CC(=O)N2CCCCC2c2cccnc2)CC(=O)N(C2CCCC2)C1=O (centres undefined) | nt | nt | i | nt | nt | nt
CCc1cc(-c2nnn(CCC3COCCO3)c2CC)cc(CC)c1-c1cn(Cc2ccc3ccccc3c2)nn1 (centres undefined) | -21% | -1% | i | ? | -24% | 5.8µM*
CC(C)CN(CC(C)C)C(=O)c1cccc(S(=O)(=O)N2CCc3ccccc32)c1 | ? | ? | i | ? | ? | 10µM*
CN(C1CCCCC1)S(=O)(=O)CCNC(=O)c1ccccc1 | 6% | -1% | i | i | 1% | i
COc1cccc(-c2nc(N3CCCC3)c3ccccc3n2)c1O | 5% | 9% | i | i | 15% | i
CCOc1ccc(CCNC(=O)c2ccc3c(c2)c(C)c(C)n3C)cc1 | nt | nt | nt | i | nt | i
CCc1ccc(-c2cc3c(N4CCN(c5ccccc5)CC4)nccn3n2)cc1 | nt | nt | i | i | 36% | i
COc1ccc(-c2csc3ncnc(Nc4cccc(OC)c4)c23)cc1 | nt | nt | i | i | ? | i
Cc1nc2ccccn2c1-c1csc(Nc2ccc(C(=O)O)cc2)n1 | 3.3µM* | 2.1µM* | i | ? | 2% | ?
CC(C)Oc1ccc(C(=O)Nc2cc(S(=O)(=O)N3CCOCC3)ccc2N2CCOCC2)cc1 | ? | -18% | i | ? | -17% | 16µM*
COc1ccc(S(=O)(=O)N2CCN(Cc3nc4ccc(C)cc4o3)CC2)cc1OC | nt | nt | i | i | -13% | i
O=C(N/N=C/C1=C(N2CCOCC2)C(=C\c2ccccc2)/CC1)Nc1ccccc1 | 7.3µM* | ? | ? | i | -15% | i
COc1ccc2nc(SCC(=O)N(C)C3CCCCC3)c(C#N)cc2c1 | -1% | 9% | i | i | -5% | 15µM*
O[C@H]1C[C@H](c2ccc(Cl)cc2)N(CC2CCCCC2)C[C@@H]1n1cc(C2CC2)nn1 | ? | ? | 35µM* | ? | ? | ?
CCCN(CCC)S(=O)(=O)c1ccc(C(=O)OCCN2C(=O)c3cccc4c(N5CCOCC5)ccc(c34)C2=O)cc1 | 20% | 11% | nt | i | 1% | 15µM*
O=C(Cc1ccc(Cl)cc1)NN1C(=O)c2ccccc2C1=O | 11% | 15% | i | i | 1% | i
SMILES | HT1080 IDH1KD tx | HT1080NT lethal | ATXN viability | KB-3-1 cytotox | ATXN2 expr inh | KB-V1 cytotox
CCc1ccccc1NC(=O)Cn1c(=O)n(CCc2ccccc2)c(=O)c2sc3ccccc3c21 | nt | nt | i | i | 9% | i
O=C(CSc1nc2ccc(Nc3nc(N4CCOCC4)nc(N4CCOCC4)n3)cc2s1)N1CCOCC1 | -2% | -4% | i | i | 2% | i
Cc1c(C(=O)NCc2ccccn2)sc2nc(-c3ccccc3)cn12 | ? | ? | i | 9.2µM* | ? | i
Cc1ccccc1NC(=O)c1cccc(OCc2c(C)noc2C)c1 | 11% | 11% | i | i | 5% | i
CC1(c2ccccc2)CC(C)(C)N(C(=O)CSc2nnc(N)s2)c2ccccc21 (centres undefined) | -11% | -16% | ? | i | ? | 16µM*
CC1(C)Cc2c(c(N3CCCCC3)[nH]c(=S)c2C#N)CS1 | 14% | 5% | i | i | 25% | 12µM*
COc1ccc(-c2nc3c4ccccc4ccn3c2CN2CCOCC2)cc1OC | 6% | -14% | ? | i | nt | 16µM*
CCC(=O)Nc1ccc(N2CCCCC2)c(C(=O)Nc2ccccc2C)c1 | 0% | 7% | i | i | 4% | 12µM*
COc1cccc(CN2CCC(n3cc(C(=O)N4CCCCC4)nn3)CC2)c1OC | nt | nt | i | nt | nt | nt
Cc1cc(C(=O)N/N=C/c2ccc([N+](=O)[O-])s2)n[nH]1 | -19% | -7% | ? | ? | 14µM* | i
COc1ccc(-n2c(CCc3ccccc3)nnc2SCC(=O)NCc2ccccc2)cc1 | -7% | -1% | i | i | 0% | i
O=C(CCn1nc(-c2ccccc2)c2ccccc2c1=O)NN1CCOCC1 | 18% | 5% | i | ? | -9%[11.3 µM] | i
c1ccc(-c2nc3c4ccccc4ccn3c2CN2CCOCC2)cc1 | -1% | -23% | i | i | nt | ?
COC(=O)c1c(SC)nc2ccccc2c1OCc1ccc(C)cc1 | nt | nt | i | i | -5% | i
O=S(=O)(c1ccc(S(=O)(=O)N(Cc2cccs2)CC2CCCO2)cc1)N1CCCCC1 (centres undefined) | -9% | 4% | i | i | 2% | 7.3µM*
Nc1nonc1C(=O)NCCNCc1cc(Br)ccc1OCc1ccc(F)cc1 | -22% | -8% | nt | 11µM* | nt | ?
CCCOc1ccc(F)cc1-c1cc(C(=O)Nc2ccc(OC)c(OC)c2)[nH]n1 | ? | ? | ? | ? | ? | 21µM*
CCCCOc1ncnc2c1[nH]c1ccc(OCC)cc12 | 22% | ? | i | i | 5% | ?
CCCc1ccc(C(=O)NNC(=O)c2ccc(Cl)cc2)cc1 | 7% | -3% | i | i | 10% | i
